From PubChem BioAssay AID652067 (The Scripps Research Institute Molecular Screening Center, 2013)
Hit rate of the full screen: of about 370,000 compounds, about 5,400 (1.5%) were called active. The sample holds actives, similar compounds and a random draw of the others, so the mix is not that of the screen.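 The calls were made as follows: active = activation above the mean of all tested compounds plus 3 SD (cut at about 5.5% in these data); inactive = the rest.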

Tested on: DAF-12 nuclear receptor (Haemonchus contortus)
Assay: hcDAF-12 driven luciferase reporter activation – cell-based, luminescence, HEK293, lit1-tk-luc reporter, primary screen (AID 652067);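 also: 100% = response to 3 µM Δ7-dafachronic acid high control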
Conditions: HEK293 hcDAF-12 lit1-tk-luc reporter, at 6.8 µM, active compounds read high, 0% DMSO, 100% Δ7-dafachronic acid

activation, inactive:
O=C(O)c1n[nH]nc1-c1ccccc1 -0.64%
O=C(COC(=O)c1cccc(Cl)c1)NC(=O)NCc1ccccc1 0.2%
CC(C)[C@H]1COCCS(=O)(=O)N1Cc1ccccc1-c1cccc2c1sc1ccccc12 1.38%
Cc1cccc(C(=O)Nc2c(-c3ccc(F)cc3)nc3ncccn23)c1 -3.14%
O=c1[nH]c2ccccc2s1 1.16%
COc1ccc(NC(=O)c2c(C)oc3c2CCCC3)cc1 1.98%
O=C(/C=C/c1cccs1)NCc1cccnc1 -0.87%
COc1ccc(C(=O)COC(=O)c2ccc3ccccc3n2)cc1 0.42%
Nn1c(SCC(=O)Nc2ccc(S(N)(=O)=O)cc2)nnc1-c1n[nH]c2c1CCC2 -1.75%
CC(C)CNC(=O)OCc1cn(Cc2ccc(F)cc2)nn1 -2.06%
COc1ccc(C2CC(c3cccs3)=NN2C(=O)COC(=O)c2cc3ccccc3cc2O)cc1OC (centres undefined) -1%
NC(=O)c1ncn([C@@H]2O[C@H](C(=O)O)[C@@H](O)[C@H]2O)n1 -0.43%
COC(=O)c1cccc(Cn2ccc3ccc(-c4ccc5ccn(C(=O)c6ccccc6C)c5c4)cc32)c1 -0.36%
COC(=O)[C@]12C[C@H](CC(=O)NCC34CC5CC(CC(C5)C3)C4)C(=O)N(Cc3ccc(Cl)cc3Cl)C1=C[C@H](COCc1ccccc1)O[C@@H]2C -1.65%
CN(C(=O)COc1ncnc2c1cnn2-c1ccccc1)C1CCCCC1 -0.54%
COC(=O)[C@@]12CCCCC3=C1N(CCC3)C(=O)[C@H]2CC(=O)NCc1cccc2ccccc12 -2.45%
O=C(Nc1ccccc1C(=O)NCCCn1ccnc1)c1ccc(Cl)cc1Cl -0.66%
CN(Cc1ccc(C(F)(F)F)cc1)C(=O)[C@H]1O[C@@H](n2cnc3c(N)ncnc32)[C@H](O)[C@@H]1O -3.28%
CC1(C)OC(=O)C2=C(CC(CCc3ccccc3)OC2c2ccc(Cl)cc2)O1 (centres undefined) -1.84%
COc1ccc(CNS(=O)(=O)c2cc(Br)ccc2Br)cc1 -0.97%
O=C(COC(=O)/C=C/c1ccc(Cl)cc1)NC1CCS(=O)(=O)C1 (centres undefined) -0.16%
O=C(Nc1c(Cl)c(C2CC2)nn1-c1ccccc1)C(Cl)(Cl)Cl -0.16%
N[C@@H](Cc1ccccc1)C(=O)N1CCOCC1 -1.46%
Cn1c(=O)cc(SCC(=O)N2CCCC2)c2cc(Cl)ccc21 0.28%
CC(=O)Nc1ccc(C(=O)CSc2nc3ccc(C)cc3[nH]2)cc1 4.98%
N[C@@H](Cc1ccccc1)C(=O)N1CCC[C@@H]1C(=O)N1CCC2CCN(S(=O)(=O)c3ccccc3)CC21 (some centres undefined) -1.99%
CCOc1ccccc1Nc1nnc(SCC(=O)Nc2cc(C)on2)s1 -3.24%
O=C(CSc1nnnn1C1CCCC1)Nc1ccc2c(c1)OCCO2 1.27%
O=C(NC(=S)Nc1cccc2c(O)cccc12)c1cccc(Br)c1 1.98%
CC(=O)c1ccc(NC(=O)CSC(=S)N2CCCC2)cc1 4.8%
CN1[C@H](Cc2ccccc2)COc2cccc(N3CCSCC3)c2S1(=O)=O 3.54%
O=C(NCc1cccs1)C1CCCN(S(=O)(=O)c2ccc([N+](=O)[O-])cc2)C1 (centres undefined) -2.29%
COC(=O)C(NC(C)=O)(Nc1nc2c(s1)CCCC2)C(F)(F)F (centres undefined) 1.23%
Cc1c(NC(=S)NCc2ccc(F)cc2)cccc1[N+](=O)[O-] -2.35%
CC(C)Nc1nnc(SCC(=O)c2c[nH]c3ccccc23)s1 4.15%
O=C(CCCCCN1C(=O)C2C3C=CC(C3)C2C1=O)Nc1ccccc1 (centres undefined) -1.48%
Cc1ccc(-n2c(SCC(=O)Nc3ccc(S(=O)(=O)Nc4nccs4)cc3)nnc2-c2ccncc2)cc1 -0.82%
C=CCn1c(=NC(=O)c2ccc(S(=O)(=O)N3CCCC3)cc2)sc2cc(NC(C)=O)ccc21 -1.46%
COc1cccc(-c2cc(CNC(=O)[C@@H](Cc3ccccc3)NC(=O)[C@H]3O[C@@H](n4cnc(C(N)=O)n4)[C@H](O)[C@@H]3O)no2)c1 -1.75%
O=C1CCC2(CCC(c3ccc(Cl)cc3)CC2)N1CCO (centres undefined) 0.94%
COc1ccc(/C(O)=C2/C(=O)C(=O)N(CC3CCCO3)C2c2ccc(OC)c(OC)c2)cc1 (centres undefined) -1.07%
COC(=O)C1(C)NC(c2ccccc2OC)C2C(=O)N(c3ccccc3)C(=O)C21 (centres undefined) -2.14%
CC(=O)NC(c1ccccc1)c1nc(-c2ccccc2C)cs1 (centres undefined) 3.96%
COC(=O)[C@]12C[C@H](CC(=O)NCCc3ccccc3OC)C(=O)N(Cc3ccco3)C1=C[C@H](C(C)C)O[C@@H]2C1CC1 -3.62%
O=S(=O)(Nc1ccc2nc(-c3ccco3)[nH]c2c1)c1ccccc1 1.02%
O=c1[nH]n2c(=O)c3c([nH]c2c1N=Nc1ccccc1)CCC3 0.16%
Cc1cccc(NC(=O)C[C@H]2CC[C@H]3[C@@H](COc4ccc(NC(=O)Nc5ccccc5)cc4C(=O)N3C)O2)c1 -0.28%
O=C1[C@@H](c2ccccc2)[C@@H](c2ccccc2)N1c1ccccc1 -1.98%
Cc1no[n+]([O-])c1COc1ccccc1/C=C1\NC(=S)NC1=O -0.17%
CNC(=O)c1sc(Nc2ccc(OCc3ccccc3)cc2)nc1C -3.73%
CCc1ccc(CNC(=O)CCc2nc(-c3cccs3)no2)cc1 0.59%
COc1ccc(C2Nc3ccccc3C(=O)N2Cc2cccs2)cc1COc1c(C)cccc1C (centres undefined) -0.71%
CCOC(=O)c1ccccc1NC(=O)COC(=O)CCC(=O)N1CCOCC1 -0.53%
O=C(CSc1nc2ccccc2s1)N=Nc1c(O)[nH]c2ccccc12 -1.5%
O=C(COC(=O)/C(=C/c1cccs1)c1cccs1)NCc1ccccc1Cl -2.32%
O=C(NCc1ccccc1)[C@@H]1CCCN1C(=O)[C@H]1CCCN1C(=O)c1cccc(Cl)c1 -0.09%
CCOC(=O)CNC(=O)CSc1ncccc1-c1nc2ccccc2[nH]1 1.6%
CC(C)CC(=O)Nc1ccc(Cc2ccncc2)cc1 0.36%
CC(C)(C)N1CC(c2nc3ccccc3n2Cc2ccc(F)cc2)CC1=O (centres undefined) 0.33%
Cc1nc2ccc(S(=O)(=O)NCC(=O)O)cc2s1 -0.41%
Fc1ccc(-c2ccc(CNCc3ccccn3)o2)cc1Cl 0.05%
Cc1ccc2nc(-c3ccc(CN4CCC(n5cc(-c6ccccc6)[nH]c5=O)CC4)cc3)c(-c3ccccc3)nc2c1 -2.64%
Nc1ccc2c(c1)C(O)c1ccc(Cl)cc1-2 (centres undefined) 0.07%
O=C(c1cccc(C(F)(F)F)c1)N1CC[C@H]2[C@H](CCCN2Cc2cc(F)cc(F)c2)C1 -0.81%
O=S1(=O)c2ccc(N3CCN(Cc4ccccc4F)CC3)cc2Oc2ccccc2CN1Cc1cn(Cc2ccc(Cl)cc2)nn1 0.96%
CCOC(=O)N1CCN(C(=O)C[C@H]2C[C@@]3(C(=O)OC)C(=C[C@H](C(C)(C)C)O[C@@H]3C)N(Cc3ccc(Cl)cc3Cl)C2=O)CC1 -1.96%
CCCCOCC1CN(CCCC)S(=O)(=O)c2c(Oc3ccc(F)cc3)cccc2O1 (centres undefined) -1.09%
CCOC(=O)[C@]12CCCCC/C=C\1N(Cc1ccc(OC)cc1)C(=O)[C@H]2CC(=O)N1CCOCC1 4.16%
CC(C)C(=O)Nc1oc(-c2ccccc2)cc1C#N -1.35%
O=C(CSc1nc2ccccc2n1Cc1ccccc1Cl)N/N=C\c1c[nH]c2ccccc12 1.72%
O=C(N[C@H](Cc1ccccc1)C(=O)N1CCCN(Cc2cccs2)CC1)[C@H]1O[C@@H](n2ccc(=O)[nH]c2=O)[C@H](O)[C@@H]1O -1.83%

activation, active:
COc1ccc(-c2cc3ncccc3cn2)cc1 7.99%
CCN(CC)S(=O)(=O)c1cc(C(=O)Nc2ccccn2)ccc1C 5.61%
Nc1ccc2nn(-c3ccc(Cl)cc3)nc2c1 12.2%
O=C(O)c1[nH]c2ccccc2c1C(c1cccc(O)c1)c1c(C(=O)O)[nH]c2ccccc12 6.89%
O=C(NC(Cc1c[nH]c2ccccc12)C(=O)O)/C(=C/c1ccco1)NC(=O)c1ccccc1 (centres undefined) 6.62%
O=C(O)c1ccccc1-c1ccccc1C(=O)Nc1cccc2ccccc12 5.93%
CN(C)CCNC(=O)c1[nH]nc2c1CCc1ccccc1-2 6.06%
Cc1csc(NC(=O)Nc2ccccc2[N+](=O)[O-])n1 13.9%
CCS(=O)(=O)c1cc([N+](=O)[O-])c(Sc2ccccc2N)s1 7.01%
C/C(=N/NC(=S)Nc1ccccc1)c1ccc2c(c1)OCO2 8.71%
O=C(NCCCn1ccnc1)c1cc(-c2ccccc2)on1 6.25%
COc1cc(SC)ccc1C(=O)Nc1cc(C)ccn1 9.16%
N#Cc1ccccc1NC(=O)COc1c(Br)cc(Br)c2cccnc12 5.88%
COc1ccc(C2=NN(C(=O)c3ccccc3C(=O)O)C(c3ccccc3O)C2)cc1 (centres undefined) 12.9%
CCS(=O)(=O)N1Cc2ccccc2CC1C(=O)Nc1nc2ccc(F)cc2s1 (centres undefined) 7.31%
Clc1ccc(-c2cc(-c3ccccn3)on2)c(Cl)c1 12.3%
Oc1ccccc1-c1cc(-c2ccc(Cl)cc2)n[nH]1 20.9%
Cn1ccnc1SCC(=O)Nc1ccc2c(c1)OCCO2 6.79%
